Screening results (PubChem)
Only some compounds are listed: those with a hit (about 7.1% of all), similar ones and a draw of the others.
SW480 rereplic – DNA re-replication induction in SW480 cells; SW480 DNA re-replication, Hoechst DNA content imaging, 48 h; Potency, µM (series often up to 46.1 µM), inactives show at the top dose re-replication activation, actives largely listed as activators; hit rate 1.8% among 340,000; note: % of control where 0% means no effect; nearly all actives have a fitted effect of over 55% in size
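Hoechst fluorescence of nuclei (405 nm excitation, 500-530 nm emission) measured by plate-scanning imager after 48 hr compound exposure at 37 C; re-replication scored as increased number of nuclei with elevated intensity.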
ELG1 genotox – genotoxicity induction in ELG1-luciferase HEK293T cells; HEK293T ELG1-luciferase reporter, luminescence, 16 h; hit rate 1.3% among 330,000; Potency, µM (top dose mostly 46 µM), inactives show top-dose activity change, positive = activation, hits mostly activators; AID 504466; note: % of control where 0% means no effect; nearly all actives have a fitted effect of over 60% in size
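Screening used a luciferase reporter fused to human ELG1 in HEK293T cells. Luminescence was read on a CCD plate imager after 16 hr exposure and 30 min ONE-Glo incubation.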
ELG1 repair inh – blocks ELG1-dependent DNA repair in HEK293T cells; AID 504467; Potency, µM (doses to about 46.1 µM), for inactives: at the highest dose activity change, negative = inhibition, actives largely listed as inhibitors; HEK293T ELG1-luciferase reporter, luminescence, 16 h; DNA damage induced by 5-fluorouridine; hit rate 2.3% among 330,000; note: % is set by controls: 0 for no effect and ±100 for the full control effect; nearly all actives have a fitted effect of over 55% in size
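Step one: seed 2,000 cells per well. Step two: pin-transfer compound or DMSO alongside 5-fluorouridine. Step three: incubate 16 hr, 37 °C, 5% CO2. Step four: add ONE-Glo, wait 30 min, read luminescence.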
MCF10A rerep – inducers of DNA re-replication in MCF 10A breast cells; AID 624296; hit rate 2.9% among 350,000; MCF 10A DNA re-replication, Hoechst nuclear intensity, 48 h; Potency, µM (titrated, usually from 46.1 µM), for inactives: at the top dose activity, positive = re-replication, actives largely listed as activators; note: % of control where 0% means no effect; nearly all actives have a fitted effect of over 50% in size
p53 reactivator – re-activators of mutant p53; H1299 p53-A138V BP100-luciferase reporter, luminescence, 24 h; AID 504706; hit rate 0.063% among 320,000; Potency, µM (series often up to 92.2 µM), without a hit: top-dose activity change, positive = activation, usual class: activators; note: % of control where 0% means no effect; nearly all actives have a fitted effect of over 45% in size
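p53-null H1299 cells stably carrying temperature-sensitive p53-A138V and a BP100-luciferase reporter were pinned with compounds (4-point, 1:5 series) and held 24 hrs at 37 deg C. Luminescence was read 10 min after detection reagent.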
A-T KAP1 phos – potential ataxia-telangiectasia treatment; F2112 A-T fibroblasts, KAP-1 phosphorylation AlphaLISA; neocarzinostatin DNA damage 30 min before lysis; Potency, µM (series often up to 57.5 µM), without a hit: top-dose activation, hits mostly activators; hit rate 0.19% among 320,000; AID 485349; note: % of control where 0% means no effect; nearly all actives have a fitted effect of over 45% in size
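hTERT-immortalized A-T patient fibroblasts (F2112), 500 cells/well in OPTI-MEM, 1% FBS, got compounds for 60 min, then NCS for 30 min at 37C. Lysates were then assayed for phospho-KAP-1 by AlphaLISA (anti-pKAP1 donor, anti-KAP1 acceptor beads), 6 hr at 25C.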
Numbers without * were called inactive; ? = inconclusive; nt = no result given; [ ] = dose if it differs, or a comment. Calls come from the whole dose curve; as a rule, active = well fitted curve in the direction sought with a large enough effect; inconclusive = small, poorly fitted or top-dose-only effect, or another doubt; inactive = no such curve, though single readings can be large; an effect the other way counts as inactive or inconclusive. Potency is the fitted concentration of half-maximal effect.

SMILES | SW480 rereplic | ELG1 genotox | ELG1 repair inh | MCF10A rerep | p53 reactivator | A-T KAP1 phos
Cc1cc(C)c2cc3c(N)c(C(=O)N4CCc5ccccc5C4)sc3nc2c1 | 3% | -1% | -4% | -6% | -10% | 3%
COc1cc(C(=O)NCCNc2nc3cc(C)ccc3cc2C#N)cc(OC)c1OC | 0% | -4% | ? | 11% | nt | 10%
COc1ccc(NC(=O)COC(=O)C2CC(=O)N(CCc3ccc(OC)c(OC)c3)C2)cc1Cl (configuration not stated) | ? | 7% | 14% | 9% | 4% | 1%
Cc1ccc(S(=O)(=O)N(CC(=O)Nc2cccc(C)c2C)C(=O)N2CCN(C)CC2)cc1 | -3% | -10% | 21% | -2% | 1% | -2%
Cc1ccccc1C(=O)N1CCc2c([nH]c3ccccc23)C1C(F)(F)F (configuration not stated) | -3% | -2% | 13µM* | 1% | 4% | 5%
Cc1ccc(Cc2ccccc2C(=O)O)cc1 | -5% | nt | nt | -4% | nt | nt
O=C(NCc1ccccc1)c1cccc(COc2ccc3c(c2)CCC3)c1 | 11% | 0.65µM* | ? | 3% | ? | 1%
CC(C)C(=O)Nc1ccc(-c2nc3cccnc3o2)cc1 | -14% | ? | ? | ? | 16% | -4%
Cc1c(C)n(-c2ccc(Cl)cc2)c2ncnc(N)c12 | 2% | -17% | ? | 17% | 1% | 1%
CC(C)c1ccc(/C=C(\c2nc3ccccc3[nH]2)S(=O)(=O)c2ccccc2)cc1 | 12µM* | -20% | ? | 2.6µM* | -19% | 4%
C=CC[C@@H](CC(=O)N[C@H](CO)Cc1ccccc1)C(=O)N[C@H](COC(=O)[C@@H](CC=C)Cc1ccc(F)cc1)Cc1c[nH]c2ccccc12 | 14% | -7% | 21µM* | 0% | 2% | 3%
c1coc(-c2nnc(-c3cccs3)o2)c1 | -2% | ? | ? | 201%[0.0737 µM] | 16% | -14%
O=CNc1ccc2c3c(cccc13)-c1ccccc1-2 | 2.3µM* | nt | nt | ? | nt | nt
Cc1nn(C)cc1/C=C/C(=O)c1cccs1 | 5% | 18µM* | ? | 2% | 20µM* | nt
Cn1c(SCC(=O)N2CCN(c3ccccc3)CC2)nnc1-c1ccccc1 | -2% | 0% | ? | -3% | -12% | nt
CCOc1ccc(C(=O)CC(Sc2ccc(C)cc2)C(=O)O)cc1 (configuration not stated) | ? | -12% | -11% | ? | 16% | 1%
CCCCn1c(N)c(N(CCOC)C(=O)C2CCN(C(=O)c3ccc(F)cc3)CC2)c(=O)[nH]c1=O | 5% | -4% | 0% | 0% | 21% | 8%
CCCC(=O)N(c1ccc(OCC)cc1)C1C=CS(=O)(=O)C1 (configuration not stated) | -4% | 1% | 3% | 3% | 1% | -6%
CCCCCn1c(=O)[nH]c2cc(C(=O)N3CCN(c4ccc(C(C)=O)cc4)CC3)ccc2c1=O | -18% | -15% | 5.8µM* | 10% | 7% | -10%
Cn1c(SCC(=O)NC2CC2)nnc1-c1ccc(Cl)cc1 | -5% | -1% | 3% | 12% | 0% | -2%
CN(C)C/C=C/C(O)(c1ccccc1)c1ccccc1 | 4% | -2% | ? | 16µM* | -3% | -8%
Cc1cc(C)c2c(N)c(C(=O)NN)sc2n1 | ? | 8% | ? | ? | 3% | 18µM*
Cn1nccc1C(=O)NC1CCCc2c1cnn2-c1ccc(C(C)(C)C)cc1 (configuration not stated) | ? | -14% | 2% | 18µM* | 1% | 21%
COc1ccccc1CNC(=O)CSc1nnc2c(n1)[nH]c1ccc(F)cc12 | -16% | -1% | 9% | -28% | 5% | 4%
COc1ccc(-c2nnn(CC(=O)N(CC(=O)NC3CCCC3)c3ccccc3F)n2)cc1OC | -77% | 7% | -5% | 3% | -7% | -1%
SMILES | SW480 rereplic | ELG1 genotox | ELG1 repair inh | MCF10A rerep | p53 reactivator | A-T KAP1 phos
O=C(NNC(=S)Nc1ccccc1Cl)c1ccccc1Br | -7% | 3.7µM* | ? | 0% | ? | -1%
CCN(CC)c1ccc(/C=N/NC(=O)Cc2cccs2)c(O)c1 | ? | ? | 19% | ? | ? | -4%
CCOC(=O)c1cc2c(=O)n3ccccc3nc2n(C(C)C)c1=NC(=O)c1c(-c2c(F)cccc2Cl)noc1C | 18µM* | -13% | 5.8µM* | ? | -4% | 6%
Cc1[nH]c2ccc(C(=O)OC(C)C(=O)NCc3ccccc3)cc2c1C (configuration not stated) | ? | -7% | ? | 15µM* | -2% | -1%
C/C=C/c1ccc(OCC(O)CN(C)Cc2ccc(SC)cc2)c(OC)c1 (configuration not stated) | 16% | -10% | -7% | 18% | 5% | -2%
COc1ccc(C(=O)CSc2nnc(CCc3ccccc3)n2-c2ccccc2)cc1 | 17% | -4% | -13% | 7.3µM* | 1% | 1%
CN1C(=O)N(C)c2cccc3cccc1c23 | 3% | -1% | 1% | -1% | -4% | -7%
O=C(Nc1nc2ccccc2s1)c1cc(-c2ccccc2)nn1-c1ccccc1 | 14% | -4% | ? | ? | ? | 2%
COc1ccc(-c2cc(C(F)(F)F)nc(S(=O)(=O)CCCC(=O)Nc3cccnc3Cl)n2)cc1OC | 3% | -1% | ? | 12µM* | -20% | 0%
CC(C)CN(C(=O)Cn1ccccc1=O)C1CCS(=O)(=O)C1 (configuration not stated) | -7% | 0% | ? | -1% | 9% | 7%
O=C(CSc1ncccn1)NC(=O)Cc1ccccc1 | -7% | 0% | 24% | -1% | -2% | -18%
Cc1ccc(-c2nc(C#N)c(NCc3ccco3)o2)cc1 | -1% | 5.8µM* | ? | 18% | ? | -7%
CCOC(=O)c1cc(C)sc1NC(=O)c1ccc(Cl)s1 | 1% | 1% | -2% | 3.3µM* | -3% | 3%
CC(=O)NCCC(=O)Nc1sc2c(c1-c1nc3ccccc3[nH]1)CCCC2 | -1%[9.22 µM] | -6% | 15µM* | 14% | -5% | -2%
CC1CCN(C(=O)COC(=O)c2ccc(Br)o2)CC1 | 1% | ? | ? | -5% | 15% | -7%
Cc1ccc(NC(=O)CCCn2c(=S)[nH]c3ccsc3c2=O)cc1C | -14% | -2% | 6% | ? | -7% | 4%
